# Assay results reported in ChEMBL document CHEMBL2218924, “A broad activity screen in support of a chemogenomic map for kinase signalling research and drug discovery” (Biochem J, 2013).
# Target: Glycogen synthase kinase-3 beta (Homo sapiens) (UniProt P49841)
# Conditions: at 1 µM
# Sequence of Glycogen synthase kinase-3 beta (Homo sapiens) (P49841 whole entry, looked up): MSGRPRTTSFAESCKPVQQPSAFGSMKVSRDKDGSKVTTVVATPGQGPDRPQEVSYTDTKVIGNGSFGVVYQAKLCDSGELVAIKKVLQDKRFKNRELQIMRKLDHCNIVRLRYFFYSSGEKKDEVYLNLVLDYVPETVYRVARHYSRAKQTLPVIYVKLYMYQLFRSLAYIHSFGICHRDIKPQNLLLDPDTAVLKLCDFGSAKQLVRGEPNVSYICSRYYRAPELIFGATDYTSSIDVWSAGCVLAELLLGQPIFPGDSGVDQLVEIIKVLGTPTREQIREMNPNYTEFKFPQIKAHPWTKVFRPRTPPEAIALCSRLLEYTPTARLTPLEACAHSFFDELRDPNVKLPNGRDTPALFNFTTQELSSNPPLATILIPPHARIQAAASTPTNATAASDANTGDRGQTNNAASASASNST
row,SMILES,residual activity [%]
1,Cn1c2ccccc2c2c3c(c4c5ccccc5n(CCC#N)c4c21)CNC3=O,15
2,O=C1Nc2ccccc2/C1=C\c1c(Cl)[nH]c2ccccc12,141
3,CCCCc1c(-c2ccc(OC)cc2)[nH]c2nccnc12,52
4,Nc1nc(Nc2ccc(S(N)(=O)=O)cc2)nn1C(=O)c1c(F)cccc1F,23
5,O=C1NC(=O)C(c2c[nH]c3ccccc23)=C1c1c[nH]c2ccccc12,31
6,CC(C)(C)n1nc(Cc2cccc3ccccc23)c2c(N)ncnc21,103
7,Nc1ncnc2c1cnn2-c1ccccc1,84
8,CCCCc1c(-c2ccc(O)cc2)[nH]c2nccnc12,79
9,CC(C)c1nn(-c2c(Cl)cccc2Cl)c2nc(Cc3ccc(OCCO)cc3)[nH]c(=O)c12,51
10,O=C(c1ccccc1)c1ccc(N2CCOCC2)cc1O,96
11,O=C(c1cc2cc(O)ccc2[nH]1)c1cc2cc(O)ccc2[nH]1,59
12,O=c1cc(N2CCOCC2)oc2c1ccc1ccccc12,101
13,O=C(O)/C=C/c1cc(Br)c(Br)c(Br)c1Br,125
14,O=C1NC(=O)c2c1c1c3ccccc3[nH]c1n1cncc21,26
15,O=C1Nc2ccc(Cl)cc2/C1=C/c1cc(Cl)c(O)c(Cl)c1,84
16,COc1ccc2c(c1)c(C1=C(c3c[nH]c4ccccc34)C(=O)NC1=O)cn2CCCN(C)C,30
17,Nc1ncnc2c1c(-c1ccc(Oc3ccccc3)cc1)cn2C1CCCC1,88
18,O=C1NC(=O)C(c2cn(CCCn3ccnc3)c3ccccc23)=C1Nc1ccccc1,14
19,CN(C)S(=O)(=O)c1ccc2c(c1)/C(=C/c1cc3c([nH]1)CCCC3)C(=O)N2,112
20,COc1cc2nccc(Oc3ccc(NC(=S)NC(=O)c4ccccc4C)cc3)c2cc1OC,86
21,CCCC(=O)Oc1ccc2[nH]c(C(=O)c3cc4ccccc4[nH]3)cc2c1,99
22,O=C(CCCc1ccc(-c2ccccc2F)cc1)Nc1ccc(O)cc1,102

# Target: Glycogen synthase kinase-3 beta (Homo sapiens) (UniProt P49841)
# Conditions: at 10 µM
row,SMILES,residual activity [%]
1,Cn1c2ccccc2c2c3c(c4c5ccccc5n(CCC#N)c4c21)CNC3=O,26
2,O=C1Nc2ccccc2/C1=C\c1c(Cl)[nH]c2ccccc12,80
3,CCCCc1c(-c2ccc(OC)cc2)[nH]c2nccnc12,71
4,Nc1nc(Nc2ccc(S(N)(=O)=O)cc2)nn1C(=O)c1c(F)cccc1F,3
5,O=C1NC(=O)C(c2c[nH]c3ccccc23)=C1c1c[nH]c2ccccc12,6
6,COc1cc2c(cc1OC)-c1n[nH]c(Nc3cccc(F)c3)c1C2,75
7,CC(C)(C)n1nc(Cc2cccc3ccccc23)c2c(N)ncnc21,65
8,CCCCc1c(-c2ccc(O)cc2)[nH]c2nccnc12,73
9,CC(C)c1nn(-c2c(Cl)cccc2Cl)c2nc(Cc3ccc(OCCO)cc3)[nH]c(=O)c12,45
10,O=C(c1ccccc1)c1ccc(N2CCOCC2)cc1O,87
11,O=C(c1cc2cc(O)ccc2[nH]1)c1cc2cc(O)ccc2[nH]1,20
12,O=c1cc(N2CCOCC2)oc2c1ccc1ccccc12,73
13,O=C(O)/C=C/c1cc(Br)c(Br)c(Br)c1Br,106
14,O=C1NC(=O)c2c1c1c3ccccc3[nH]c1n1cncc21,29
15,O=C1Nc2ccc(Cl)cc2/C1=C/c1cc(Cl)c(O)c(Cl)c1,44
16,COc1ccc2c(c1)c(C1=C(c3c[nH]c4ccccc34)C(=O)NC1=O)cn2CCCN(C)C,4
17,O=C1NC(=O)C(c2cn(CCCn3ccnc3)c3ccccc23)=C1Nc1ccccc1,3
18,CN(C)S(=O)(=O)c1ccc2c(c1)/C(=C/c1cc3c([nH]1)CCCC3)C(=O)N2,94
19,COc1cc2nccc(Oc3ccc(NC(=S)NC(=O)c4ccccc4C)cc3)c2cc1OC,99
20,CCCC(=O)Oc1ccc2[nH]c(C(=O)c3cc4ccccc4[nH]3)cc2c1,95
21,O=C(CCCc1ccc(-c2ccccc2F)cc1)Nc1ccc(O)cc1,79

# Target: Homeodomain-interacting protein kinase 1 (Homo sapiens) (UniProt Q86Z02)
# Conditions: at 1 µM
# Sequence of Homeodomain-interacting protein kinase 1 (Homo sapiens) (Q86Z02 whole entry, looked up): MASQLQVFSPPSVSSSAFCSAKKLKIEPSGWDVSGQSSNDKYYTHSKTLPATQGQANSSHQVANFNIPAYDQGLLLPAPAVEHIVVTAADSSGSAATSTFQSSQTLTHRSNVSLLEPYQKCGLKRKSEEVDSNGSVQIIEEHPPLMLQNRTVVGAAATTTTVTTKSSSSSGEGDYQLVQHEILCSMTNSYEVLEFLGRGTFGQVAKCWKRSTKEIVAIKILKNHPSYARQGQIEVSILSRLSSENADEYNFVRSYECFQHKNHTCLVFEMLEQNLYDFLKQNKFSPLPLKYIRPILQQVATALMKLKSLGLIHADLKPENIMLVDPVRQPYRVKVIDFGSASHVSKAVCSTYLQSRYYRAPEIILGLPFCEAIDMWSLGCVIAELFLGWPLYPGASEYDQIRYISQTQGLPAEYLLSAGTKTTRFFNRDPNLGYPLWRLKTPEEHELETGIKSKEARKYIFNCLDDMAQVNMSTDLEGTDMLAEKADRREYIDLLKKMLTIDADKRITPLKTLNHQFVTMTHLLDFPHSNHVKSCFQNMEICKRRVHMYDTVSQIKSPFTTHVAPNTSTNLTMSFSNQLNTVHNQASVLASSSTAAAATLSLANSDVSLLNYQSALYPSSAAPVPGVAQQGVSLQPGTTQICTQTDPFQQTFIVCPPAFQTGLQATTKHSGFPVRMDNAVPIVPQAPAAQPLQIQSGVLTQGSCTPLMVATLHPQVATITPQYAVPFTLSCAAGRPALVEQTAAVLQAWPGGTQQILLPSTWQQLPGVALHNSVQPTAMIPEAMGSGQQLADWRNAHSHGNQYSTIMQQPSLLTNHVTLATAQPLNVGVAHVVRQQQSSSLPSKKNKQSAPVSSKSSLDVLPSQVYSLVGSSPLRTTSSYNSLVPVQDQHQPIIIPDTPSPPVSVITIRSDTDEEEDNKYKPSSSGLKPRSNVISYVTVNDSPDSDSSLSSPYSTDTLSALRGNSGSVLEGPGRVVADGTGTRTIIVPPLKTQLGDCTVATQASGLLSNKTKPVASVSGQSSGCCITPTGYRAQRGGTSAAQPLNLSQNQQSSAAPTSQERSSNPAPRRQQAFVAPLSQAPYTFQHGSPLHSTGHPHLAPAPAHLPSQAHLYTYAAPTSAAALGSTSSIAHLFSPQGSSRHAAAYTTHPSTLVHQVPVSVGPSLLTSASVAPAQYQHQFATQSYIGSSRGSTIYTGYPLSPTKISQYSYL
row,SMILES,residual activity [%]
1,Nc1nc(Nc2ccc(S(N)(=O)=O)cc2)nn1C(=O)c1c(F)cccc1F,75
2,CC(C)(C)n1nc(Cc2cccc3ccccc23)c2c(N)ncnc21,95
3,CC(C)c1nn(-c2c(Cl)cccc2Cl)c2nc(Cc3ccc(OCCO)cc3)[nH]c(=O)c12,104
4,O=C(c1ccccc1)c1ccc(N2CCOCC2)cc1O,98
5,O=c1cc(N2CCOCC2)oc2c1ccc1ccccc12,90
6,O=C(O)/C=C/c1cc(Br)c(Br)c(Br)c1Br,93
7,O=C1NC(=O)c2c1c1c3ccccc3[nH]c1n1cncc21,77
8,O=C1Nc2ccc(Cl)cc2/C1=C/c1cc(Cl)c(O)c(Cl)c1,93
9,NC(=O)Nc1sc(-c2ccc(F)cc2)cc1C(N)=O,106
10,Nc1ncnc2c1c(-c1ccc(Oc3ccccc3)cc1)cn2C1CCCC1,86
11,O=C(NC(NC(=S)Nc1ccc(F)c([N+](=O)[O-])c1)C(Cl)(Cl)Cl)C(c1ccccc1)c1ccccc1 (configuration not stated),99
12,COc1cc2nccc(Oc3ccc(NC(=S)NC(=O)c4ccccc4C)cc3)c2cc1OC,93
13,CCCC(=O)Oc1ccc2[nH]c(C(=O)c3cc4ccccc4[nH]3)cc2c1,98
14,O=C(CCCc1ccc(-c2ccccc2F)cc1)Nc1ccc(O)cc1,108
